ALR inh = inhibitors of human sulfhydryl oxidase ALR. inhibition, % (test concentration not listed). purified ALR, DTT oxidation, H2O2 HRP-luminol luminescence. actives 3.8% (n = 290,000). P55789. AID 485317;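 active = mean replicate inhibition above about 79%, with every replicate also reaching it, limit read from the data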
Target sequence (P55789 whole entry, looked up): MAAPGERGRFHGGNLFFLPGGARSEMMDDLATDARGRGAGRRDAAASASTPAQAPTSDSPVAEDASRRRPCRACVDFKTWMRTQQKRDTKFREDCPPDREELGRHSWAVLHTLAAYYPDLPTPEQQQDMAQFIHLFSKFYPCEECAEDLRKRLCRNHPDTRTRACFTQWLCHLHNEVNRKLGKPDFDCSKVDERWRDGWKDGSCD
PglD inh = inhibitors of Campylobacter jejuni PglD acetyltransferase; purified PglD enzyme, DTNB colorimetric CoA detection; inhibition, % at 12.5 µM; actives 0.098% (n = 360,000); AID 602405; in the data active = inhibition above about 16%, passing the limit was not always enough
NRP1-CendR mod = alters CendR peptide binding to human NRP-1. O14786. FAM-RPARPAR peptide binding to NRP-1, fluorescence polarization. inhibition, % at 25 µM. actives 0.85% (n = 360,000). AID 602438;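 active = inhibition or corrected inhibition above about 18%, plus a signal ratio from 0.5 to 1.5, limit read from the data, passing the limit was not always enough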
PDI inh = inhibitors of human protein disulfide isomerase | P07237 | PDI insulin aggregation turbidity, A650, 90 min | inhibition, % at 10 µM | actives 0.052% (n = 350,000) | AID 588391;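 active = mean inhibition across replicates of 30% or more, whatever share of single replicates reach that level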
ERp5 block = ERp5 (human) disulfide isomerase inhibition. Q15084. ERp5 insulin aggregation, absorbance 650 nm, 90 min. inhibition, % at 9.99 µM. actives 0.05% (n = 350,000). AID 651711;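 active = mean replicate inhibition above about 25%, with every replicate also reaching it, limit read from the data, passing the limit was not always enough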
ARNT-TACC3 inh = ARNT/TACC3 interaction disruption; AlphaScreen His-ARNT PAS-B/GST-TACC3 binding, luminescence; TACC3 fragment carries E629A point mutation; inhibition, % at 9.99 µM; actives 0.66% (n = 390,000);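 active = mean inhibition of replicates at least 50% and at least half of replicates each reaching 50%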
Large screens that a line does not name were inactive. Only a selection was taken, and hits are over-represented in it overall.

C[C@@H]1CN([C@@H](C)CO)C(=O)c2cccc(NS(=O)(=O)c3cn(C)cn3)c2O[C@@H]1CN(C)Cc1ccc(-c2ccccc2)cc1	none (no result: ALR inh, NRP1-CendR mod, PDI inh)
COCCn1c(SCC(=O)c2ccc(Cl)cc2)nnc1C(C)C	ALR inh 91 (no result: PglD inh, ERp5 block)
CN(C)C(=O)c1cccc(-c2ccc3c(c2)[C@H]2[C@H](CCN2C(=O)C2CCCCC2)[C@@H](CO)N3)c1	none (no result: ALR inh, NRP1-CendR mod, PDI inh, ERp5 block)
COc1ccc(NC(=O)C2C(=O)NC3(C)CC2c2ccccc2O3)cc1 (stereo unspecified)	NRP1-CendR mod 33 (no result: ERp5 block)
CC=Cc1ccc2n(c1=O)C[C@H]1[C@H](CO)[C@@H](C(=O)NCC3CC3)[C@@H]2N1Cc1ccccc1F (mixture of isomers)	none (no result: ALR inh, NRP1-CendR mod, PDI inh)
Cc1ccc2c(c1)C(c1ccncc1)=NNC(c1ccc(F)cc1)=N2	NRP1-CendR mod 35.8 (no result: PglD inh)
O=C(C[C@H]1CC[C@H](NS(=O)(=O)c2cccc(F)c2)[C@H](CO)O1)NCc1ccc2c(c1)OCO2	none (no result: ALR inh, NRP1-CendR mod, PDI inh)
CCC(=O)N1CC[C@@H]2[C@H](CO)Nc3ccc(-c4ccc(C(=O)N(C)C)cc4)cc3[C@@H]21	none (no result: ALR inh, NRP1-CendR mod, PDI inh)
COCCNC(=O)C[C@@H]1CC[C@H](NS(=O)(=O)c2ccc(C)cc2)[C@@H](CO)O1	none (no result: ALR inh, NRP1-CendR mod, PDI inh)
COc1cc([N+](=O)[O-])cc(/C=N/NC(=O)c2cncc(Br)c2)c1O	ARNT-TACC3 inh 69
CCOCc1cc(CN2CCC(n3nccc3NC(=O)C3CC3)CC2)ccc1OC	none (no result: ALR inh)
O=C1C(O)=C(O)C(=O)c2ccccc21	none (no result: PDI inh, ARNT-TACC3 inh)
Cc1ccc(N(C(=O)c2snc(C(N)=O)c2N)C(CC(C)C)C(=O)NC2CCCC2)cc1 (stereo unspecified)	none
COc1ccc(OC)c(S(=O)(=O)N(C)CC(=O)Nc2ccc3c(c2)OCO3)c1	NRP1-CendR mod 32.1 (no result: ERp5 block)
CCNC(=O)C(C)Sc1ccc(Cl)cc1 (stereo unspecified)	none (no result: ERp5 block)
CN(C)c1ccc(/C=N/NC(=O)c2sccc2-n2cccc2)cc1	ALR inh 99
Cc1cc(SCC(=O)Nc2ccc(O)cc2)n2nc(C)c(-c3ccccc3)c2n1	ALR inh 99
C[C@H](CO)N1C[C@H](C)[C@H](CN(C)C(=O)Nc2ccc(F)cc2)Oc2ncc(-c3ccc(C#N)cc3)cc2C1=O	none (no result: ALR inh, NRP1-CendR mod, PDI inh)
COc1ccc(C(=O)c2ccc(N(C)C)cc2)c(OC)c1	ALR inh 96
COc1ccc(S(=O)(=O)N(C)C[C@@H]2Oc3ccc(NC(=O)NC4CCCCC4)cc3CC(=O)N([C@@H](C)CO)C[C@@H]2C)cc1	none (no result: ALR inh, NRP1-CendR mod, PDI inh)
Cc1cc(C)c(S(=O)(=O)Nc2ccc(O)c(Sc3ncn[nH]3)c2)c(C)c1	ALR inh 99.0
O=C1CNC(=S)N1CCOc1ccccc1	none
COc1cccc(Nc2ccccc2C(=O)O)c1	ALR inh 99 (no result: PglD inh)
COc1cccc(NC(=O)CN(C)C(=O)CSCC(=O)Nc2ccc(C)cc2)c1	ALR inh 99
CN1C(=O)c2oc3ccccc3c(=O)c2C1c1ccncc1 (stereo unspecified)	ARNT-TACC3 inh 93.3 (no result: ALR inh, PglD inh, ERp5 block)
CCC(=O)N1CC2(C1)CN(C(=O)Nc1ccccc1F)[C@@H](CO)c1[nH]c3cc(OC)ccc3c12	none (no result: ALR inh, PglD inh, NRP1-CendR mod, PDI inh, ARNT-TACC3 inh)
CCOCCCNC(=O)CCCn1nc(C)n2c(cc3sccc32)c1=O	none (no result: ALR inh, PDI inh)
COc1cccc(C2c3[nH]c4ccccc4c3C[C@H]3C(=O)N(c4ccccc4C(=O)N4CCC(C(=O)O)CC4)C(=O)N23)c1 (stereo partly specified)	ALR inh 98 (no result: PDI inh)
CCCS(=O)(=O)NCc1cn2cccc(C)c2n1	none
COc1ccc(C)cc1NC(=O)CSCc1ccccc1C	none
Cn1c(CSCc2ccc(F)cc2)n[nH]c1=S	none
O=[N+]([O-])c1cccc(CSc2ncnc3ccccc23)c1	ALR inh 99 (no result: PglD inh)
CCOC(=O)c1[nH]c(C)c(C(=O)NCC2CCCO2)c1C (stereo unspecified)	NRP1-CendR mod 22.3 (no result: ERp5 block)
COC(=O)Nc1ccc(S(=O)(=O)Nc2ccc(C(=O)O)cc2)cc1	none (no result: ALR inh, PglD inh)
O=C(C[C@@H]1C[C@@H]2c3cc(NC(=O)NC4CCCCC4)ccc3O[C@@H]2[C@@H](CO)O1)NCc1cccnc1	PglD inh 54 (no result: ALR inh, NRP1-CendR mod, PDI inh)
C[C@@H](NC(=O)C[C@H]1C=C[C@H](NC(=O)C2CC2)[C@@H](CO)O1)c1ccccc1	none (no result: ALR inh, NRP1-CendR mod, PDI inh)
CCCC(=O)NC1=C(Cl)C(=O)c2ccccc2C1=O	ARNT-TACC3 inh 24.5 (no result: ALR inh, PglD inh)
O=C(COC(=O)c1ccccc1Nc1ccccc1)NCc1ccccc1	ALR inh 97 (no result: ERp5 block, ARNT-TACC3 inh)

Bioassay records (PubChem)
